From the supplement of paper PMC9262897, “Low-cost anti-mycobacterial drug discovery using engineered E. coli” (Nature Communications, 2022)
Structures can show the parent of a compound that is named as a salt. ± gives the standard deviation of the averaged measurements.

Test system: E. coli TESEC Alr+ wild-type control
Assay: growth (OD600 after 10 h); higher = more growth (less inhibition)
Details: compound 0.1 mM; raw OD600 reference: median of DMSO wells 0.49, cell-free background 0.052
Experimental: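 TESEC Mtb Alr E. coli (ΔaraC ΔtolC ΔentC Δalr ΔdadX, arabinose-inducible Mtb Alr) or the Alr+ wild-type control strain, grown in defined M9-fructose medium without D-alanine in 96-well plates with Prestwick library compounds at 0.1 mM and 1% DMSO. Low Alr induction is 0.1 µM arabinose and high induction is 10 mM arabinose.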

Compound	growth
CS(=O)(=O)Nc1ccc([N+](=O)[O-])cc1Oc1ccccc1 [Nimesulide]	0.3996 ± 0.002
CC(=O)Nc1ccc(CC(=O)O)cc1 [Actarit]	0.574 ± 0.11
CCCc1ncc(C[n+]2ccccc2C)c(N)n1 [Amprolium hydrochloride]	0.497 ± 0.041
Cc1ncc(C[n+]2csc(CCO)c2C)c(N)n1 [Thiamine hydrochloride]	0.451 ± 0.011
CCCCC(=O)O[C@H]1CC[C@H]2[C@@H]3CCc4cc(O)ccc4[C@H]3CC[C@]12C [Estradiol Valerate]	0.48 ± 0.071
NC(=O)OCC(COC(N)=O)c1ccccc1 [Felbamate]	0.608 ± 0.097
COCCOC(=O)C1=C(C)NC(C)=C(C(=O)OC/C=C/c2ccccc2)C1c1cccc([N+](=O)[O-])c1 (stereo not given) [Cilnidipine]	0.518 ± 0.028
O=C(O)COC(=O)Cc1ccccc1Nc1c(Cl)cccc1Cl [Aceclofenac]	0.424 ± 0.0057
CCC(=O)OCC(=O)[C@@]1(OC(=O)CC)[C@@H](C)C[C@H]2[C@@H]3CCC4=CC(=O)C=C[C@]4(C)[C@@]3(Cl)[C@@H](O)C[C@@]21C [Beclomethasone dipropionate]	0.499 ± 0.027
COc1ccc(C(=O)NCc2cccnc2)cc1C(=O)NCc1cccnc1 [Picotamide monohydrate]	0.453 ± 0.033
CCN(Cc1ccncc1)C(=O)C(CO)c1ccccc1 (stereo not given) [Tropicamide]	0.527 ± 0.08
NC(=O)C(c1ccccc1)(c1ccccc1)[C@@H]1CCN(CCc2ccc3c(c2)CCO3)C1 [Darifenacin hydrobromide]	0.403 ± 0.013
CCS(=O)(=O)CCn1c([N+](=O)[O-])cnc1C [Tinidazole]	0.521 ± 0.092
CC(C)NCC(O)COc1cccc2[nH]ccc12 (stereo not given) [Pindolol]	0.474 ± 0.048
Cc1ccc(C)c(OCCCC(C)(C)C(=O)O)c1 [Gemfibrozil]	0.41 ± 0.018
O=c1[nH]c(=O)n(C2CCCO2)cc1F (stereo not given) [Tegafur]	0.586 ± 0.12
Nc1c(Br)cc(Br)cc1CN[C@H]1CC[C@H](O)CC1 [Ambroxol hydrochloride]	0.626 ± 0.055
CCCCC(O)c1ccccc1 (stereo not given) [Fenipentol]	0.542 ± 0.07
CCN(CC)CCOC(=O)C1(c2ccc([N+](=O)[O-])cc2)CCCC1 [Nitrocaramiphen hydrochloride]	0.488 ± 0.054
CN(c1nccc(=O)[nH]1)C1CCN(c2nc3ccccc3n2Cc2ccc(F)cc2)CC1 [Mizolastine]	0.426 ± 0.018

Compound	growth
CC1CS(=O)(=O)CCN1/N=C/c1ccc([N+](=O)[O-])o1 (stereo not given) [Nifurtimox]	0.354 ± 0.021
Oc1ncnc2[nH]ncc12 [Allopurinol]	0.53 ± 0.078
CNNCc1ccc(C(=O)NC(C)C)cc1 [Procarbazine hydrochloride]	0.454 ± 0.01
C[C@H](O)C(=O)Nc1c(I)c(C(=O)NC(CO)CO)c(I)c(C(=O)NC(CO)CO)c1I [Iopamidol]	0.465 ± 0.036
Cc1nc2ccccn2c(=O)c1CCN1CCC(C(=O)c2ccc(F)cc2)CC1 [Pirenperone]	0.469 ± 0.013
CCN1CCCC1CNC(=O)c1cc(S(=O)(=O)CC)c(N)cc1OC (stereo not given) [Amisulpride]	0.578 ± 0.046
CC(=O)[C@@]12O[C@](C)(c3ccccc3)O[C@@H]1C[C@H]1[C@@H]3CCC4=CC(=O)CC[C@]4(C)[C@H]3CC[C@@]12C [Algestone acetophenide]	0.381 ± 0.016
CN(C)c1ccc(O)c2c1C[C@H]1C[C@H]3[C@H](N(C)C)C(=O)C(C(N)=O)=C(O)[C@@]3(O)C(=O)C1=C2O [Minocycline hydrochloride]	0.0527 ± 0.00085
CCCCOC(=O)c1ccc(O)cc1 [Butylparaben]	0.399 ± 0.014
Clc1ccc2c(c1)CCc1cccnc1C2=C1CCNCC1 [Desloratadine]	0.545 ± 0.014
C[C@H](CCC(=O)O)[C@H]1CC[C@H]2[C@@H]3C(=O)C[C@@H]4CC(=O)CC[C@]4(C)[C@H]3CC(=O)[C@]12C [Dehydrocholic acid]	0.569 ± 0.034
C[C@]12CC[C@@H]3c4ccc(O)cc4CC[C@H]3[C@@H]1C[C@@H](O)[C@@H]2O [Estriol]	0.474 ± 0.021
NC(=O)c1ncn([C@@H]2O[C@H](CO)[C@@H](O)[C@H]2O)n1 [Ribavirin]	0.54 ± 0.043
OC(c1cc(C(F)(F)F)nc2c(C(F)(F)F)cccc12)C1CCCCN1 (stereo not given) [Mefloquine hydrochloride]	0.04863 ± 0.00045
NC(=O)N1c2ccccc2CC(=O)c2ccccc21 [Oxcarbazepine]	0.601 ± 0.13
CC(C(=O)O)c1ccc2c(c1)Cc1cccnc1O2 (stereo not given) [Pranoprofen]	0.4398 ± 0.0017
Nc1ccc(C(=O)NCC(=O)O)cc1 [Aminohippuric acid]	0.6256 ± 0.0055
CC/C(=C(/CC)c1ccc(O)cc1)c1ccc(O)cc1 [Diethylstilbestrol]	0.0495 ± 0.0011
Cc1c(NC(C)C)c(=O)n(-c2ccccc2)n1C [Isopyrin hydrochloride]	0.44 ± 0.036
c1cnc(N2CCN(Cc3ccc4c(c3)OCO4)CC2)nc1 [Piribedil hydrochloride]	0.512 ± 0.077
